# From PubChem BioAssay AID1159580 (chemical genetic matrix, 2015)
# Screen size: about 5,500 compounds; about 2,000 (36%) were called active. Inconclusive results (about 18%) are left out. The list shows a part of the results. Unmarked numbers belong to inactive results. Rule as the data show it: active = normalized growth mostly below about 0.91 (no sharp cut-off); inconclusive = no clear call, values can overlap the other calls; inactive = mostly above about 0.92.
# Test: chemical genetic growth profiling, strain panel (AID 1159580);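 also: tested at 20 µM; growth read once vehicle control cultures reached saturation at 30 °C; 1 = growth at the plate median or of vehicle wells; lower values mean less growth of the strain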
# Conditions: growth OD
smiles,measurement,setting,value
NC[C@H](O)c1ccc(O)c(O)c1,normalized growth,"S. cerevisiae deletion strains, locus YJR066W, strain TOR1, hits give low values",0.934
same,normalized growth,"S. cerevisiae deletion strains, locus YJR075W, strain HOC1, hits give low values",1.02
same,normalized growth,"S. cerevisiae deletion strains, locus YKL009W, strain mrt4, hits give low values",1
same,normalized growth,"S. cerevisiae deletion strains, locus YKL068W, hits give low values",1.01
same,normalized growth,"S. cerevisiae deletion strains, locus YKL085W, strain MDH1 (second series), hits give low values",1.01
same,normalized growth,"S. cerevisiae deletion strains, locus YKL085W, strain MDH1, hits give low values",1.01
same,normalized growth,"S. cerevisiae deletion strains, locus YKL160W, strain elf1, hits give low values",1.02
same,normalized growth,"S. cerevisiae deletion strains, locus YKL190W, strain CNB1, hits give low values",1.01
same,normalized growth,"S. cerevisiae deletion strains, locus YKR001C, strain vps1, hits give low values",0.999
same,normalized growth,"S. cerevisiae deletion strains, locus YKR026C, strain gcn3, hits give low values",1
same,normalized growth,"S. cerevisiae deletion strains, locus YKR091W, strain srl3, hits give low values",1.01
same,normalized growth,"S. cerevisiae deletion strains, locus YLL001W, strain dnm1, hits give low values",1.02
same,normalized growth,"S. cerevisiae deletion strains, locus YLL026W, hits give low values",1.02
same,normalized growth,"S. cerevisiae deletion strains, locus YLL041C, strain sdh2, hits give low values",1
same,normalized growth,"S. cerevisiae deletion strains, locus YLR027C, strain aat2, hits give low values",1.01
same,normalized growth,"S. cerevisiae deletion strains, locus YLR039C, strain RIC1, hits give low values",1
same,normalized growth,"S. cerevisiae deletion strains, locus YLR058C, strain SHM2, hits give low values",1.01
same,normalized growth,"S. cerevisiae deletion strains, locus YLR102C, strain apc9, hits give low values",1.02
same,normalized growth,"S. cerevisiae deletion strains, locus YLR113W, strain HOG1, hits give low values",0.97
same,normalized growth,"S. cerevisiae deletion strains, locus YLR221C, strain rsa3, hits give low values",1.01
same,normalized growth,"S. cerevisiae deletion strains, locus YLR258W, strain gsy2, hits give low values",1.01
same,normalized growth,"S. cerevisiae deletion strains, locus YLR262C, strain YPT6 (second series), hits give low values",1.02
same,normalized growth,"S. cerevisiae deletion strains, locus YLR262C, strain YPT6, hits give low values",1.04
same,normalized growth,"S. cerevisiae deletion strains, locus YLR268W, strain sec22, hits give low values",1.04
same,normalized growth,"S. cerevisiae deletion strains, locus YLR320W, strain mms22, hits give low values",1.04
same,normalized growth,"S. cerevisiae deletion strains, locus YLR330W, strain CHS5, hits give low values",1.01
same,normalized growth,"S. cerevisiae deletion strains, locus YLR342W, strain FKS1 (second series), hits give low values",1.01
same,normalized growth,"S. cerevisiae deletion strains, locus YLR342W, strain FKS1, hits give low values",1.01
same,normalized growth,"S. cerevisiae deletion strains, locus YLR357W, strain rsc2, hits give low values",0.938
same,normalized growth,"S. cerevisiae deletion strains, locus YLR370C, strain arc18, hits give low values",1.01
same,normalized growth,"S. cerevisiae deletion strains, locus YLR371W, strain rom2, hits give low values",1.03
same,normalized growth,"S. cerevisiae deletion strains, locus YLR384C, strain iki3, hits give low values",1
same,normalized growth,"S. cerevisiae deletion strains, locus YLR418C, strain cdc73, hits give low values",1
same,normalized growth,"S. cerevisiae deletion strains, locus YML016C, strain PPZ1, hits give low values",1
same,normalized growth,"S. cerevisiae deletion strains, locus YML032C, strain rad52, hits give low values",1.02
same,normalized growth,"S. cerevisiae deletion strains, locus YML120C, strain ndi1, hits give low values",1
same,normalized growth,"S. cerevisiae deletion strains, locus YML124C, strain tub3, hits give low values",1.01
same,normalized growth,"S. cerevisiae deletion strains, locus YMR058W, strain fet3, hits give low values",0.841 (active)
same,normalized growth,"S. cerevisiae deletion strains, locus YMR078C, strain ctf18, hits give low values",1.02
same,normalized growth,"S. cerevisiae deletion strains, locus YMR125W, strain sto1, hits give low values",0.952
same,normalized growth,"S. cerevisiae deletion strains, locus YMR129W, hits give low values",0.993
same,normalized growth,"S. cerevisiae deletion strains, locus YMR205C, strain PFK2, hits give low values",1.06
same,normalized growth,"S. cerevisiae deletion strains, locus YMR223W, strain ubp8, hits give low values",0.99
same,normalized growth,"S. cerevisiae deletion strains, locus YMR231W, strain pep5, hits give low values",0.995
same,normalized growth,"S. cerevisiae deletion strains, locus YMR263W, strain SAP30, hits give low values",1.01
same,normalized growth,"S. cerevisiae deletion strains, locus YMR307W, strain GAS1, hits give low values",0.979
same,normalized growth,"S. cerevisiae deletion strains, locus YNL067W, strain RPL9B, hits give low values",1.01
same,normalized growth,"S. cerevisiae deletion strains, locus YNL071W, strain lat1, hits give low values",0.997
same,normalized growth,"S. cerevisiae deletion strains, locus YNL183C, strain NPR1, hits give low values",0.948
same,normalized growth,"S. cerevisiae deletion strains, locus YNL209W, strain ssb2, hits give low values",0.999
same,normalized growth,"S. cerevisiae deletion strains, locus YNL233W, strain BNI4, hits give low values",1.01
same,normalized growth,"S. cerevisiae deletion strains, locus YNL248C, strain rpa49, hits give low values",0.978
same,normalized growth,"S. cerevisiae deletion strains, locus YNL250W, strain rad50, hits give low values",1.01
same,normalized growth,"S. cerevisiae deletion strains, locus YNL271C, strain bni1, hits give low values",1.01
same,normalized growth,"S. cerevisiae deletion strains, locus YNL298W, strain CLA4, hits give low values",1
same,normalized growth,"S. cerevisiae deletion strains, locus YNL307C, strain MCK1, hits give low values",1.02
same,normalized growth,"S. cerevisiae deletion strains, locus YNL322C, strain KRE1 (second series), hits give low values",1.01
same,normalized growth,"S. cerevisiae deletion strains, locus YNR049C, strain mso1, hits give low values",1.01
same,normalized growth,"S. cerevisiae deletion strains, locus YNR052C, strain pop2, hits give low values",1.01
same,normalized growth,"S. cerevisiae deletion strains, locus YOL006C, strain TOP1, hits give low values",0.941
same,normalized growth,"S. cerevisiae deletion strains, locus YOL012C, strain htz1",1.04
same,normalized growth,"S. cerevisiae deletion strains, locus YOL147C, strain pex11, hits give low values",1.01
same,normalized growth,"S. cerevisiae deletion strains, locus YOR001W, strain rrp6, hits give low values",0.969
same,normalized growth,"S. cerevisiae deletion strains, locus YOR061W, strain CKA2, hits give low values",1.01
same,normalized growth,"S. cerevisiae deletion strains, locus YOR069W, strain VPS5, hits give low values",1.01
same,normalized growth,"S. cerevisiae deletion strains, locus YOR070C, strain gyp1, hits give low values",1
same,normalized growth,"S. cerevisiae deletion strains, locus YOR080W, strain dia2, hits give low values",1.01
same,normalized growth,"S. cerevisiae deletion strains, locus YOR083W, strain WHI5, hits give low values",1.05
same,normalized growth,"S. cerevisiae deletion strains, locus YOR106W, strain vam3, hits give low values",1.04
same,normalized growth,"S. cerevisiae deletion strains, locus YOR136W, strain idh2, hits give low values",1.02
same,normalized growth,"S. cerevisiae deletion strains, locus YOR144C, strain elg1, hits give low values",1.01
same,normalized growth,"S. cerevisiae deletion strains, locus YOR184W, strain ser1, hits give low values",1.06
same,normalized growth,"S. cerevisiae deletion strains, locus YOR231W, strain MKK1, hits give low values",1
same,normalized growth,"S. cerevisiae deletion strains, locus YOR265W, strain rbl2, hits give low values",1.01
same,normalized growth,"S. cerevisiae deletion strains, locus YOR270C, strain vph1, hits give low values",0.944
same,normalized growth,"S. cerevisiae deletion strains, locus YOR290C, strain snf2, hits give low values",1.01
same,normalized growth,"S. cerevisiae deletion strains, locus YOR316C, strain cot1, hits give low values",1.01
same,normalized growth,"S. cerevisiae deletion strains, locus YPL051W, strain arl3, hits give low values",0.99
same,normalized growth,"S. cerevisiae deletion strains, locus YPL078C, strain atp4, hits give low values",1.01
same,normalized growth,"S. cerevisiae deletion strains, locus YPL106C, strain sse1, hits give low values",1
same,normalized growth,"S. cerevisiae deletion strains, locus YPL240C, strain hsp82, hits give low values",0.994
same,normalized growth,"S. cerevisiae deletion strains, locus YPL241C, strain CIN2, hits give low values",1.01
same,normalized growth,"S. cerevisiae deletion strains, locus YPL256C, strain CLN2, hits give low values",0.961
same,normalized growth,"S. cerevisiae deletion strains, locus YPR119W, strain clb2, hits give low values",1.02
same,normalized growth,"S. cerevisiae deletion strains, locus YPR141C, strain kar3, hits give low values",1.01
same,normalized growth,"S. cerevisiae deletion strains, locus YPR163C, strain tif3, hits give low values",1.01
same,normalized growth,"S. cerevisiae deletion strains, locus YPR167C, strain met16, hits give low values",1.02
same,normalized growth,"S. cerevisiae deletion strains, strain wtn01, hits give low values",1.02
same,normalized growth,"S. cerevisiae strains, strain wild type, hits give low values",1.01
